Assay outcomes from PubChem.
CYP2C9 act – increases human cytochrome P450 2C9 activity; P11712; recombinant CYP2C9, luciferin-H conversion, luminescence; active compounds read high; factor 1 = untreated enzyme, 0 = blocked; activation factor at 5 µM; hit rate 1.4% among 96,000; AID 1024;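 active means activation factor of 2 or more for CYP2C9 at a 5 µM dose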;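 further: 0 = sulfaphenazole-blocked wells and 1 = vehicle-only wells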
CYP2C19 act – cytochrome P450 2C19 (human) activation; recombinant CYP2C19, luciferin-H EGE luminescence; active compounds read high; 0 = fully inhibited enzyme, 1 = untreated enzyme; AID 1025; activation factor at 5 µM; 96,000 tested, under 10 active;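 active means activation factor of at least 2 at 5 µM in the primary screen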;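 further: 0 = wells with 2.5 mM tranylcypromine and 1 = vehicle-only wells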
sEH activator – soluble epoxide hydrolase (human) activation | activation, % at 2 µM | hit rate 0.04% among 91,000 | AID 717 | purified human sEH enzymatic activity, activator screen; in the data active means activation above about 37%
Target sequence (P34913 whole entry, looked up): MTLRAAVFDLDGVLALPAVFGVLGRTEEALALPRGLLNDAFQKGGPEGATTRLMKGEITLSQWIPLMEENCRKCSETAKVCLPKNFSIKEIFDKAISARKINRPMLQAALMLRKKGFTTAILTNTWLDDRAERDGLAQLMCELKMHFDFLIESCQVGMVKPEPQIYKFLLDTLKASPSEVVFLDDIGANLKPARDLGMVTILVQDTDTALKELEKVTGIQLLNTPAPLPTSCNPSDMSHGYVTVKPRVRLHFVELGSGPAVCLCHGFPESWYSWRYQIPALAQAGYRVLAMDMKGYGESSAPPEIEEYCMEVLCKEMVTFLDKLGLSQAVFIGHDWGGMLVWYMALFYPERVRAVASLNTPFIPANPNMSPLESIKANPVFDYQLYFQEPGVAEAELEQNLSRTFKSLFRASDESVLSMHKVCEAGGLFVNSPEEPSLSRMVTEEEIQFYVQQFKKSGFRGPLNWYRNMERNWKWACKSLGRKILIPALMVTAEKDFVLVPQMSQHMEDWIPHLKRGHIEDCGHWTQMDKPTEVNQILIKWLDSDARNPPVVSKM
sEH inh – blocks human soluble epoxide hydrolase activity; AID 707; hit rate 0.34% among 91,000; P34913; inhibition, % at 2 µM; recombinant human sEH enzymatic activity assay; in the data active means inhibition above about 80%
CYP2C19 inh – blocks human cytochrome P450 2C19 | P33261 | CYP2C19 Supersomes, luciferin-H EGE luminescence, 30 min | inhibition, % at 5 µM | hit rate 21% among 96,000 | AID 778;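 active means CYP2C19 inhibition above a set limit at 5 µM in the primary screen, cut at about 50% in these data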;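 further: plate controls were negative control wells for no effect and 2.5 mM tranylcypromine positive control for full effect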
CYP2C9 inhib – human CYP2C9 inhibition. CYP2C9 Supersomes, luciferin-H conversion, luminescence. inhibition, % at 5 µM. hit rate 20% among 96,000;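 active means blocking of liver enzyme CYP2C9 beyond about 50% at 5 µM, limit read from the data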
Starred values were filed as active, the others as inactive; · = no result shown. Most compounds without a hit are left out; they make up all but 27% or so of the library.

SMILES | CYP2C9 act | CYP2C19 act | sEH activator | sEH inh | CYP2C19 inh | CYP2C9 inhib
CC1CC(C)CN(C(=O)c2ccc3c(=O)n(Cc4ccc5c(c4)OCO5)c(=S)[nH]c3c2)C1 (configuration not stated) | 0.5 | 0.5 | -84 | 85* | 48 | 49
CS(=O)(=O)N(CC(=O)NC1CCCC1)c1ccc2c(c1)OCCO2 | 0.9 | 0.8 | 2 | -2 | 21 | 9
COc1ccc(S(=O)(=O)N(CC(=O)O)c2ccccc2)cc1 | 0.9 | 1.1 | -1 | 0 | -10 | 8
Cc1ccc2c(c1)nnn2C1CCN(S(=O)(=O)c2cccc(S(=O)(=O)N(C)C)c2)CC1 | 0.5 | 0.1 | 8 | -8 | 86* | 46
O=C(Nc1ccn(Cc2c(F)c(F)c(F)c(F)c2F)n1)c1cccc(Cn2cc([N+](=O)[O-])cn2)c1 | 0.7 | 0.7 | -30 | 31 | 30 | 27
C=CCN=C(NC#N)SCC(=O)NC(C)(C)C | 1.2 | 0.9 | -2 | 2 | 5 | -19
Cc1cc(NC(=O)CCC(=O)N(C2CC2)C2(C(=O)NC3CCCC3)CCC(C)CC2)no1 (configuration not stated) | 0.3 | 0.4 | 9 | -10 | 59* | 71*
Clc1ccc(Cn2cc(Br)cn2)cc1Cl | 0.6 | 0.3 | 0 | 4 | 72* | 39
c1cncc(-c2nc(Oc3ccc(-c4nnco4)cc3)c3c4c(sc3n2)CCCC4)c1 | 0 | 0.1 | · | · | 93* | 98*
O=C(NC1CC2CCC(C1)N2Cc1nnnn1Cc1ccco1)NC12CC3CC(CC(C3)C1)C2 (configuration not stated) | 0.5 | 0.3 | · | · | 71* | 54*
c1ccc(C2(c3ccccc3)OCC(Cn3cncn3)O2)cc1 (configuration not stated) | 0.5 | 0.3 | -7 | 9 | 66* | 52*
OCCN(Cc1ccccc1)Cc1cccc(C(F)(F)F)c1 | 0.8 | 0.3 | -8 | 4 | 73* | 20
O=C(O)CCSCCC(=O)O | 1.3 | 1.2 | · | · | -19 | -28
CC(C)(C)n1nnnc1C(c1cccnc1)N(Cc1ccccc1)Cc1ccco1 (configuration not stated) | 0.3 | 0.6 | · | · | 44 | 73*
Cc1nc2cc(S(=O)(=O)N(C)C)ccc2n1-c1ccccc1 | 0.7 | 0.2 | · | · | 81* | 25
O=C1C(NS(=O)(=O)c2cccs2)=C(N2CCN(c3ccccc3)CC2)C(=O)c2ccccc21 | 0.4 | 0.7 | 5 | -5 | 29 | 63*
CC(C)(NO)/C(=N\O)c1ccc(Cl)cc1 | 0.8 | 0.9 | -14 | 14 | 10 | 17
CC1=C(C(=O)N2CCCCC2)C(c2cccs2)NC(=O)N1 (configuration not stated) | 1.4 | 1.2 | -5 | 9 | -16 | -36
CCCCc1ccc(NC(=S)NCc2cccs2)cc1 | 0.9 | 0.9 | 2 | -1 | 9 | 8
COc1cccc(C(=O)Nc2ccc(C)cc2)c1 | 1.1 | 0.8 | 0 | -2 | 24 | -6
CC(=O)Nc1ccccc1C(=O)N1CC2(C)CC1CC(C)(C)C2 (configuration not stated) | 1 | 1.1 | 5 | -3 | -6 | -4
CCC(=O)N1c2ccc(S(=O)(=O)CCC(=O)NCCC3=CCCCC3)cc2CC1C (configuration not stated) | 0.4 | 0.8 | · | · | 21 | 61*
Cn1c(=O)c2c(nc(OCC3COC(C)(C)O3)n2Cc2ccccc2F)n(C)c1=O (configuration not stated) | 0.7 | 0.9 | -8 | 8 | 9 | 26
Cn1c(=O)cc(-c2ccccc2)c2ccccc21 | 0 | 0.1 | -8 | 10 | 87* | 96*
Cc1cccc(NC(=S)NNC(=O)CC(C)O)c1C (configuration not stated) | 0.4 | 0.8 | -6 | 6 | 25 | 61*
SMILES | CYP2C9 act | CYP2C19 act | sEH activator | sEH inh | CYP2C19 inh | CYP2C9 inhib
C=CCOC(=O)C1=C(C)OC(N)=C(C#N)C1c1ccccc1F (configuration not stated) | 0.4 | 0.2 | -28 | 29 | 81* | 56*
COc1ccc(CCn2c(=N)c(C(=O)N3CCN(C)CC3)cc3c(=O)n4ccccc4nc32)cc1 | 0.6 | 0.3 | 23 | -27 | 72* | 39
COC(=O)c1ccc(C)c(NS(=O)(=O)c2ccc(OC)cc2)c1 | 0.3 | 0 | -14 | 15 | 100* | 70*
CCc1nnc(NC(=O)[C@@H](NC(=O)c2cccc(S(=O)(=O)N3CCOCC3)c2)C(C)C)s1 | 0.9 | 0.9 | 4 | -3 | 10 | 8
O=C(CSc1nnc(Cc2ccccc2)o1)NCc1ccco1 | 1 | 1 | -5 | 9 | -2 | 0
CCOC(=O)C(Sc1ncn[nH]1)c1ccccc1 (configuration not stated) | 0.7 | 0.4 | 18 | -16 | 64* | 26
CCn1c(C(=O)N2CCC(C(=O)NCc3cccs3)CC2)cc2sccc21 | 1.2 | 0.8 | -10 | 10 | 25 | -21
O=c1[nH]c2ccc(S(=O)(=O)N3CCCCC3)cc2[nH]c1=O | · | · | 3 | -3 | · | ·
